Reference: PubChem BioAssay AID652104 (National Center for Advancing Translational Sciences (NCATS), 2013)
Where “and” joins values, the source holds several entries; their conditions need not be identical. Equal values may be shown once. Among all 410,000 compounds or so, about 7,200 (1.8%) were called active. Another 7% or so got no clear call; they are omitted. Calls follow the shape of the dose curve; as a rule, active = well fitted activation curve with a large enough effect; inconclusive = small, poorly fitted or top-dose-only effect, or another doubt; inactive = no such curve, though single readings can be large or run the other way. What follows is part of a selection rich in actives, with near analogues and random picks from the rest. A structure can be active in one record and inactive in another.

Assay: qHTS of TDP-43 Inhibitors; also: nearly all actives have a fitted effect of over 50% in size; as to growth rescue (activation): % of control where 0% means no effect
Settings: TDP-43 expressing yeast growth rescue, BacTiter-Glo, 24 h; series mostly up to 46.1 µM; growth rescue (activation): at the top concentration
Outline: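 Galactose-induced TDP-43 yeast, OD600=0.02, compound pinned; 24 hr, 30 deg C; BacTiter-Glo luminescence for growth. Inhibitors of TDP-43 toxicity read as activators.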
Potency is read from the fitted curve at half-maximal effect.

Row | Compound | growth rescue (activation) | Potency
1 | CCC(C)NC(=O)CN(C1CCCCC1)S(C)(=O)=O (configuration not stated) | -30.4% (inactive) | 
2 | Cc1ccc(-c2cn3c(n2)sc2cc(C(=O)NCc4cccs4)ccc23)c(C)c1 | -0.34% [at 9.22 µM] (inactive) | 
3 | CSc1ccc(CCNC(=O)C2CCN(c3nnc(-n4cccc4)s3)CC2)cc1 | 0% (inactive) | 
4 | Cc1ccc(-c2ccc(/C=C(\C#N)C(N)=S)o2)c([N+](=O)[O-])c1 |  | 22.4 µM (active)
5 | O=C(O)Cn1c(Cc2ccccc2)nc2ccccc21 | 3.72% (inactive) | 
6 | COc1ccc(NC(=O)CN(C)C(=O)c2ccc(NC3CC3)c([N+](=O)[O-])c2)cc1 | -18.7% (inactive) | 
7 | CC1CCCCN1CC(=O)N1CCCc2c1c(=O)oc1ccc(OCc3ccccc3)cc21 (configuration not stated) | -26.7% (inactive) | 
8 | COc1cc(C(=O)NCCS(=O)(=O)N2CCN(c3ccccc3)CC2)cc(OC)c1OC |  | inactive
9 | COc1ccc(-c2cc(C(F)(F)F)n3nc(-c4ccccc4)cc3n2)cc1OC | 0% (inactive) | 
10 | CC(C)c1ccc(NC(=O)Cn2nnc(C(=O)NCCc3ccccc3)c2N)cc1 | 6.09% (inactive) | 
11 | CCCc1cc(-c2n[nH]c(=S)n2CC)c2ccccc2n1 | 6.52% (inactive) | 
12 | Cc1cc(NC(=O)c2ccc(-c3ccc(Cl)cc3)o2)cc(-c2nc3ncccc3o2)c1O | 12.2% (inactive) | 
13 | CCc1ccccc1NC(=O)c1sc2nc3c(cc2c1N)CN(Cc1ccccc1)CC3 | 21% (inactive) | 
14 | CC(C)C1C(=O)N(Cc2cn(CCC3OCCO3)nn2)CCS(=O)(=O)N1Cc1ccc(-c2ccccc2C(F)(F)F)cc1 (configuration not stated) |  | 35.5 µM (active)
15 | Cc1nn(C(C)C(=O)NCCc2ccccc2)c(=O)c2c1sc1ccccc12 (configuration not stated) | 7.28% (inactive) | 
16 | COc1ccc(-c2csc(C(O)c3cccc(Cl)c3)n2)cn1 (configuration not stated) |  | 25.1 µM (active)
17 | Cn1nnnc1SCCCNCc1cccc(OCc2ccc(Cl)cc2)c1 | 5.55% (inactive) | 
18 | COCCNC(=O)c1ccc2c(c1)N=C(C)c1cc(C)ccc1S2 | 4.19% (inactive) | 
19 | Cc1nn2c(=O)cc(COC(=O)c3cccc(NC(=O)COc4ccccc4Cl)c3)nc2s1 | 13.4% (inactive) | 
20 | Cc1ccc(CN2CC(N3CCC(Cc4ccccc4)CC3)CS2(=O)=O)cc1 (configuration not stated) | 8.85% (inactive) | 
21 | COc1ccc([C@H]2CC(=O)C=C(/C=C/c3ccccc3)C2)cc1 | 22.2% (inactive) | 
22 | Cc1ccc(Cl)cc1N(C)C(=O)C1CCCN(c2ncnc3onc(-c4ccc(F)cc4)c23)C1 (configuration not stated) |  | 35.5 µM (active)
23 | NS(=O)(=O)c1ccc(NC(=O)C(=O)Nc2ccc3nc4n(c(=O)c3c2)CCCCC4)cc1 | 13.4% (inactive) | 
24 | O=C(Nc1ccc2c(c1)OCCO2)C1CCCC1 | 1.92% (inactive) | 
25 | COCCCNC(=O)c1ccc2c(c1)ncn2-c1ccccc1OC | 7.43% (inactive) | 

Row | Compound | growth rescue (activation) | Potency
26 | CCCCS(=O)(=O)c1oc(-c2cccs2)nc1S(=O)(=O)c1ccccc1 | 9.11% (inactive) | 
27 | Cc1ccc(OCC(=O)Nc2ccc(OCc3cc(=O)n4c(C)csc4n3)cc2)cc1C | 7.26% (inactive) | 
28 | COc1ccc(Cl)cc1NC(=O)c1oc(C)nc1C | -4.05% (inactive) | 
29 | O=C(CCc1nc(CN2CCN(S(=O)(=O)c3ccc(F)cc3)CC2)no1)N1CCCCC1 | 1.71% (inactive) | 
30 | Cc1ccc(N(CC(=O)NCC(C)c2ccccc2)S(=O)(=O)N(C)C)cc1 (configuration not stated) | 0% (inactive) | 
31 | CCOc1ccccc1C(=O)Nc1ccc2c(c1)N(C)C(=O)c1ccccc1S2 | 10.1% (inactive) | 
32 | CC(=O)OC1=C(C(C)=O)N(Cc2ccccc2)S(=O)(=O)c2ccccc21 |  | 35.5 µM (active)
33 | CC(C)OCCCn1c(SCC(=O)c2ccccc2)nc2c(sc3ccccc32)c1=O | 22.8% (inactive) | 
34 | Cc1cc(C)cc(OCC(=O)Nc2nc(-c3ccc(F)cc3)ns2)c1 | 6.88% (inactive) | 
35 | Cn1c(=O)sc2cc(NS(=O)(=O)c3ccc(C(C)(C)C)cc3)ccc21 | 15.4% (inactive) | 
36 | CCS(=O)(=O)N1CCc2cc(C(=O)N3CCN(c4ccccc4OC)CC3)ccc21 | -2.38% (inactive) | 
37 | COc1ccccc1OCCCn1c(-c2ccc(Cl)cc2)nc2ccccc2c1=O | -6.55% (inactive) | 
38 | CC(=O)N1CCCc2cc(S(=O)(=O)N3CCC(C(=O)NC4CCCCC4)CC3)ccc21 | 19.1% (inactive) | 
39 | Cc1cn(C)c(CC(=O)NCc2ccccc2)c1C(=O)O | 11.9% (inactive) | 
40 | Cc1ccc(-c2ccc(CN3C(C(C)C)C(=O)N(Cc4cn(CCC5OCCO5)nn4)CCS3(=O)=O)cc2)cc1 (configuration not stated) |  | 31.6 µM (active)
41 | CN(C)NC(=O)c1csnc1-c1c(Cl)cccc1Cl | -9.43% (inactive) | 
42 | O=C(N/N=C\c1ccc(-c2ccc(Cl)c(Cl)c2)o1)C(=O)N1CCCC1 | 14.6% (inactive) | 
43 | COc1ccc(-c2cn3nc(N4CCCC(C(=O)NCCCOC(C)C)C4)sc3n2)cc1 (configuration not stated) | 21.4% (inactive) | 
44 | CCCn1nc(C(=O)OCc2nc(N)nc(Nc3ccccc3C)n2)c2ccccc2c1=O | 9.98% (inactive) | 
45 | COc1cccc(CNC(=O)c2ccc3c(c2)sc2nc(-c4cccc(OC)c4)cn23)c1 | 11.4% (inactive) | 
46 | FC(F)Oc1ccccc1NC(=S)Nc1cccc(Cl)c1Cl |  | 17.8 µM (active)
47 | CC(C)Oc1cc(F)ccc1-c1cc(C(=O)Nc2ccc(F)cc2)[nH]n1 | 10.3% (inactive) | 
48 | Cc1cc(C)c(NC(=O)c2cc3sc(Cl)cc3n2C)c(C)c1 | 3.84% (inactive) | 
49 | CC1Cc2ccccc2N1C(=O)Cn1cnc2ccccc2c1=O (configuration not stated) | -3.07% (inactive) | 
50 | COc1ccc(OCC(=O)Nc2cc(C)c(Cl)cc2OC)c([N+](=O)[O-])c1 | -6.38% (inactive) | 

Row | Compound | growth rescue (activation) | Potency
51 | O=S(=O)(c1ccc(Br)cc1)c1nnn2c1nc(NC1CCCCCC1)c1sccc12 | -1.95% (inactive) | 
52 | CCc1noc(C)c1C(=O)Nc1nc(-c2ccccc2)cs1 |  | 11.2 µM (active)
53 | COc1ccc(-c2nc(SCC(=O)N3CCCCC3C)n[nH]2)cc1 (configuration not stated) | 8.34% (inactive) | 
54 | CC(C)(C)c1ccc(OCC(=O)N2CCC(c3nc4ccccc4s3)CC2)cc1 | 20.2% (inactive) | 
55 | COc1ccc2c(C)c(CCC(=O)NCc3ccc(OC)c(OC)c3)c(=O)oc2c1 | 5.65% (inactive) | 
56 | COC(=O)C1=CN(c2c(C)cc(C)cc2C)C(N)=C(C#N)C1c1cccc(F)c1 (configuration not stated) |  | 22.4 µM (active)
57 | COc1ccc(Cn2c(C(=O)O)c(CNCc3cccc(OC)c3)c3ccc(C)cc32)cc1 | 5.91% (inactive) | 
58 | Cc1cccc(NC(=O)CSc2nnc(CNC(=O)c3cccc(C)c3)n2-c2ccccc2)c1 | -2.58% (inactive) | 
59 | COc1ccc(-c2noc(CSc3nc4ccc(C)cc4[nH]3)n2)cc1 | 8.72% (inactive) | 
60 | Cc1cccc2nc(-c3ccc(Cl)s3)c(Nc3ccc4c(c3)OCCO4)n12 | 23.9% (inactive) | 
61 | Cc1c(NC(=O)CCC2CCCCC2)cc(C(=O)N2CCOCC2)cc1[N+](=O)[O-] | -2.9% (inactive) | 
62 | CCc1cc2c(SCC(=O)Nc3ncc(Cl)c(C)c3Cl)ncnc2s1 | 29.1% (inactive) | 
63 | COc1ccccc1NC(=O)c1cc(S(=O)(=O)NCCc2ccccc2)ccc1F | 26% (inactive) | 
64 | NS(=O)(=O)c1ccc(NC(=O)COc2ccc(S(=O)(=O)NC3CCCCC3)cc2)cc1 | 7.49% (inactive) | 
65 | CCOC(=O)Cc1csc(SCC(=O)NC(C)C23CC4CC(CC(C4)C2)C3)n1 (configuration not stated) |  | 22.4 µM (active)
66 | CC(C)(C)C1CCc2c(sc(NC(=O)c3ccccc3F)c2C(=O)N2CCCCC2)C1 (configuration not stated) | 0% (inactive) | 
67 | CCn1c(=O)c2cc(C(=O)Nc3cccc(C(C)=O)c3)sc2c2ccccc21 | 6.15% (inactive) | 
68 | COc1ccc(C(O)c2nc(-c3ccc4c(c3)OCO4)cs2)cc1 (configuration not stated) |  | 14.1 µM (active)
69 | COc1ccccc1N1CCN(c2ccc(=O)n(CC(=O)NCc3ccc(OC(C)C)cc3)n2)CC1 | -15.5% (inactive) | 
70 | COc1ccccc1-c1cc2nc(C)c(CCC(=O)NC3CCCCC3)c(C)n2n1 | 15.4% (inactive) | 
71 | COc1cc(Br)c(-c2sc(Nc3ccccc3)n[n+]2-c2ccccc2)cc1OC | 6.16% (inactive) | 
72 | COc1ccc(OCCCn2c(C)nc3cc(C)c(C)cc32)cc1 | 21.8% (inactive) | 
73 | CCCNC(=O)CCC(=O)N1Cc2ccccc2Oc2ncccc21 | 7.07% [at 9.22 µM] (inactive) | 
74 | COc1cccc(NC(=O)c2csnn2)c1 | 10.3% (inactive) | 
75 | C=CCOc1ccc(/C=N/NC(=O)C(C)Sc2ccccn2)cc1OCC (configuration not stated) | 15.6% (inactive) | 

Row | Compound | growth rescue (activation) | Potency
76 | Cc1nn(-c2ccc(N3CCCCC3)nn2)c(C)c1CCC(=O)NCc1ccccc1F | -10.4% (inactive) | 
77 | COc1ccc(N2CCN(c3cc(C)nc4nncn34)CC2)cc1 | 4.9% (inactive) | 
78 | COc1ccc(N2CCN(C(=O)c3c(C)oc4nc(C)nc(N5CCCC5)c34)CC2)cc1 | 24.1% (inactive) | 
79 | CCCN(CCC)S(=O)(=O)c1ccc(C(=O)Nc2sc3c(c2C(=O)OC)CCN(CC)C3)cc1 | -1.8% (inactive) | 
80 | Cc1cccc(CSc2nc3ccncc3n2Cc2ccc(C(=O)O)cc2)c1 | 14.6% (inactive) | 
81 | CS(=O)(=O)N(CC(=O)N1CCN(c2cccc(Cl)c2)CC1)c1ccccc1 | -13.1% (inactive) | 
82 | CCn1nccc1C(=O)Nc1ccc(Cl)c(Cl)c1 |  | 17.8 µM (active)
83 | COC(=O)c1ccc2nc(-c3ccc(F)cc3)c(Cc3ccc(C)cc3)n2c1 | 25.1% (inactive) | 
84 | O=C(Nc1cc(-c2nc3ccccc3o2)ccc1Cl)c1cc([N+](=O)[O-])ccc1N1CCOCC1 | 8.05% (inactive) | 
85 | Cc1ccc(Nc2c(-c3ccc(Cl)cc3)nc3sccn23)c(C)c1 |  | 25.1 µM (active)
86 | CCOC(=O)C1CCCN(C(=O)c2ccc(-n3ccc4ccccc43)s2)C1 (configuration not stated) | 9.38% (inactive) | 
87 | CC(C)(C)C(=O)c1c(N)[nH]c(C(=O)c2ccccc2)c1-c1ccc(F)cc1 | 22.8% (inactive) | 
88 | Cc1cccc(CNS(=O)(=O)c2ccc(-c3cnc(C4CC4)o3)cc2)c1 |  | inactive and 12.6 µM (active)
89 | CCCCN(CC)CCCNC(=O)c1nn(C)c2c1CSc1ccccc1-2 | 10.8% (inactive) | 
90 | Cc1ccc(S(=O)(=O)N2CCc3cc(C(=O)Nc4ccc(Cl)cc4C)ccc32)cc1 | 12.7% (inactive) | 
91 | COc1cc(OC)c(OC)cc1CN1CCN(C(=O)c2cccc3ccccc23)CC1 | -19.7% (inactive) | 
92 | CCc1c(-c2ccc(F)cc2)ncn1Cc1cccc(-c2ccccc2)c1 |  | 15.8 µM (active)
93 | CCOc1ccc(CCNC(=O)c2csc3c2CCCCC3)cc1 | 9.4% (inactive) | 
94 | CC(C)(C)Cc1c(C2CCCCC2)nc2ccc(Br)cn12 |  | 28.2 µM (active)
95 | COc1ccc(CCNC(=O)c2ccc3c(c2)nc(C)n3-c2ccc(Br)cc2)cc1OC | 11.1% (inactive) | 
96 | COC(=O)c1ccc(Sc2ccc(F)cc2)c(N)c1 | 3.11% (inactive) | 
97 | COc1ccc2oc(C(=O)NCC(Cc3ccccc3)N(C)C)c(C)c2c1 (configuration not stated) | -16.2% (inactive) | 
